# Measurements taken from PubChem BioAssay.
# Several values for one entry are separate records, joined by “and”; a condition that tells them apart may be missing. Identical values can stand only once. Activity calls are given as the source filed them. Cut-off read from the data, not from the text of the source, unless noted: active = parasite load remaining mostly below about 12% (no sharp cut-off); inactive = mostly above about 10%.
# Legend:
# [1] = yeast 75Q aggregation reduction – 75Q-TubU reporter (AID 1593); conditions: Yeast 75Q polyglutamine aggregation reporter
# [2] = blockers of cytochrome c efflux from mitochondria – biochemical, purified mitochondria (AID 1603); conditions: stronger effect = lower value;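 note: mouse liver mitochondria challenged with calcium chloride; signal normalized to the plate average as 100%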
# [3] = polyglutamine aggregate formation blockers (AID 1604); conditions: polyglutamine-induced protein aggregation inhibition assay; stronger effect = higher value; tested at 2.5 µM
# [4] = P. berghei load reduction in hepatocytes – cell-based, HepG2, luciferase luminescence, HepG2 viability, primary screen (AID 624349);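 note: 100% = mean of DMSO negative control wells on the same plate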; conditions: P. berghei liver stage in HepG2, luciferase luminescence, concentration not given here; parasite load remaining: stronger effect = lower value; viability: measured here: HepG2 viability without parasites
# [5] = Wnt pathway potentiators raising nuclear beta-catenin – imaging, WNT3A-conditioned medium, mouse C2C12, NPC library, primary screen (AID 1117326; in the data active = nuclear beta-catenin stimulation mostly above about 4.2%, no sharp cut-off; inactive = mostly below about 10%); conditions: stronger effect = higher value
# [6] = stimulators of insulin release from INS-1E, primary screen, cell-based, 5 mM glucose, NPC library (AID 1117329;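 active = compound raises insulin release from rat beta cells at 5 mM glucose, no numeric limit stated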); conditions: rat INS-1E insulin secretion, at 10 µM, stronger effect = higher value
# [7] = growth inhibition of GSK3B-pretreated HCT116 cells – cell-based, CellTiter-Glo, 0.2 to 20 µM (AID 1117336;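 active = compounds lowering colon cancer cell viability after pretreatment blocking the GSK3B kinase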); conditions: HCT116 viability after GSK3B inhibitor, at 20 µM, stronger effect = higher value
# [8] = inhibition of endothelial tube formation, primary screen, imaging, VEGF stimulated, CD31 staining, tube area, NPC library (AID 1117340;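 active = compound that reduces growth-factor-driven endothelial tube area in a mixed cell culture, no cutoff stated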); conditions: VEGF-stimulated ADSC/ECFC co-culture, at 10 µM, stronger effect = higher value
# [9] = GLP1 release stimulators, primary, NCI-H716, NPC library (AID 1117341;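 active = compound raises GLP1 secretion from the human gut endocrine cells, with no numeric limit stated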); conditions: NCI-H716 cells, at 10 µM, stronger effect = higher value
# [10] = HCT116 colon cancer cell growth inhibition, primary screen, CellTiter-Glo luminescence, NPC library (AID 1117342;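 active = compounds that lower survival of HCT116 colon cancer cells in the luminescence readout, no numeric limit stated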); conditions: at 20 µM (top of the series)
# [11] = reduced SW480 viability measured with CellTiter-Glo, NPC library, primary (AID 1117343;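 active = compounds that lower viability of the colon cancer cells in the luminescence readout, with no numeric limit stated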); conditions: CellTiter-Glo luminescence; at 20 µM (top of the series)
# [12] = NPC library primary testing for decreased DLD-1 cell viability via CellTiter-Glo (AID 1117346;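 active = compounds that lower survival of DLD-1 colon cancer cells in the luminescence readout, no cutoff given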); conditions: DLD-1 viability, CellTiter-Glo luminescence; at 20 µM (top of the series)
# [13] = target: 6-phosphogluconate dehydrogenase, decarboxylating (Homo sapiens) (UniProt P52209); assay: inhibition of human phosphogluconate dehydrogenase – biochemical, recombinant enzyme, NADPH absorbance, primary screen (AID 1159550;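 active = at least 20% inhibition of 6-phosphogluconate dehydrogenase activity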); conditions: recombinant 6PGD, NADPH absorbance 341 nm; at 10 µM; stronger effect = higher value
# Sequence of 6-phosphogluconate dehydrogenase, decarboxylating (Homo sapiens) (P52209 whole entry, looked up): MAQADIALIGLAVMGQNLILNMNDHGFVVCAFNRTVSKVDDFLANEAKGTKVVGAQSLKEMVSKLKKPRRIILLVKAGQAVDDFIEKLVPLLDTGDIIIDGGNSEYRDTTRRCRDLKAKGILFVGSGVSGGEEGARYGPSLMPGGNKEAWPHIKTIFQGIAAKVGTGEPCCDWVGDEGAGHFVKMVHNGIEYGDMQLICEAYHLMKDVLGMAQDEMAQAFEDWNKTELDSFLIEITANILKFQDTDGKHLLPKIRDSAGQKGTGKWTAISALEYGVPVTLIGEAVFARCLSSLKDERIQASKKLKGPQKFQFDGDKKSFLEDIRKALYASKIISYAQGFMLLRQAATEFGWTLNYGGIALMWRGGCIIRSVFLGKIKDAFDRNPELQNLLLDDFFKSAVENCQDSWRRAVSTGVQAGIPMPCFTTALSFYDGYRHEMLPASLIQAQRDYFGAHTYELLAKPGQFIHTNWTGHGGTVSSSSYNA
# [14] = EMT-state selective cytotoxicity in co-culture – imaging, PC-3E GFP, TEM4-18 mCherry, primary screen (AID 1345086;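 active = compounds killing one labelled cell type while sparing the other, by normalised counts and ratio limits, not self-fluorescent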;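 for all read-outs here: cells exposed to compound for 72 h before imaging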;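 for red/green cell ratio (normalised): normalised mesenchymal count divided by normalised epithelial count so high means epithelial killing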); conditions: PC-3E GFP / TEM4-18 mCherry co-culture, imaging cell counts, at 1 µM; for red/green cell ratio (normalised): actives lie on both sides
# [15] = tested on: Aerobactin synthetase IucA (Klebsiella pneumoniae hvKP1); assay: IucA enzyme inhibition, primary screen, biochemical, Spectrum library (AID 1346200; call rule not given here;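 note: 100% = wells without compound and 0% = wells lacking enzyme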); conditions: malachite green pyrophosphate, A620, at 8 µM, stronger effect = lower value
# [16] = viability loss with induced miR-34 in A549 – imaging, A549 dox-inducible miR-34, nuclei and caspase counts, primary screen (AID 1347080;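 active = compounds whose cell count with miR-34 switched on is under 0.7 times the count with it off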); conditions: A549 miR-34 inducible, Hoechst nuclei count, 48 h
# [17] = MELAS cybrid and Rieske KO viability enhancers – cell-based, MELAS cybrids, Rieske KO mouse fibroblasts, CellTiter-Glo, primary screen (AID 1508586;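 active = mean z-score across replicates of 1.96 or higher in either the MELAS or the Rieske mutant cell line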;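 note: z relative to plate mean and SD of compound and empty wells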); conditions: low glucose
# [18] = target: NAD(+) hydrolase SARM1 (Homo sapiens) (UniProt Q6SZW1); assay: blocking NAD cleavage by SARM1 SAM-TIR – cell lysate, NAD-Glo luminescence (AID 1508614;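 active = compound whose remaining NAD level is above about 45 nM, limit read from the data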;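 note: higher remaining NAD means stronger inhibition of SARM1 NADase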); conditions: SAM-TIR HEK293T lysate NADase, at 1 µM, stronger effect = higher value
# Sequence of NAD(+) hydrolase SARM1 (Homo sapiens) (Q6SZW1 whole entry, looked up, the tested form may be a part): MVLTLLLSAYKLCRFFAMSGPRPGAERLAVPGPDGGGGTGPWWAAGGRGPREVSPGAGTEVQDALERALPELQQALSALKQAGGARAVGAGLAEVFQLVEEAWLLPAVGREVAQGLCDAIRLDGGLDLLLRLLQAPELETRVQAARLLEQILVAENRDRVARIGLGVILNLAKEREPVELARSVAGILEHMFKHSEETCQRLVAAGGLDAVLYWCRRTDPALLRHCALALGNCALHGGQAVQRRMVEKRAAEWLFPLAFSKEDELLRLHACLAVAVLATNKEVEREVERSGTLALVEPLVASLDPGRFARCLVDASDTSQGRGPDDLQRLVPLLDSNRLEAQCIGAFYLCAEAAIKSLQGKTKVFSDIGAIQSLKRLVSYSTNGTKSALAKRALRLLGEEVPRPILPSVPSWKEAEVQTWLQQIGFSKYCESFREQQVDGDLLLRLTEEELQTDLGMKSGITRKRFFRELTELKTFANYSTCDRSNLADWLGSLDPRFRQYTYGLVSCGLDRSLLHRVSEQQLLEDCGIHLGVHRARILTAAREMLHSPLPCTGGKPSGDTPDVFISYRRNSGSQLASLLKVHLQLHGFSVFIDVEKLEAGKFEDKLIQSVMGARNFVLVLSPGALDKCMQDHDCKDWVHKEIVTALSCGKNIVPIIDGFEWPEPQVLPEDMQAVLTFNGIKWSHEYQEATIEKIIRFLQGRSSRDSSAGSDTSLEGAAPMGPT
# [19] = target: Mitogen-activated protein kinase 7 (Homo sapiens) (UniProt Q13164); assay: Gal4-ERK5 driven luciferase induction – cell-based, HTS, primary screen (AID 1508626;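 active = luciferase signal above three times the same-plate solvent-only control wells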;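 note: luciferase driven by Gal4-ERK5 fusion binding five Gal4 sites before minimal TATA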); conditions: HeLa Gal4-ERK5 transactivation, 18 h, at 5 µM, stronger effect = higher value
# Sequence of Mitogen-activated protein kinase 7 (Homo sapiens) (Q13164 whole entry, looked up, the tested form may be a part): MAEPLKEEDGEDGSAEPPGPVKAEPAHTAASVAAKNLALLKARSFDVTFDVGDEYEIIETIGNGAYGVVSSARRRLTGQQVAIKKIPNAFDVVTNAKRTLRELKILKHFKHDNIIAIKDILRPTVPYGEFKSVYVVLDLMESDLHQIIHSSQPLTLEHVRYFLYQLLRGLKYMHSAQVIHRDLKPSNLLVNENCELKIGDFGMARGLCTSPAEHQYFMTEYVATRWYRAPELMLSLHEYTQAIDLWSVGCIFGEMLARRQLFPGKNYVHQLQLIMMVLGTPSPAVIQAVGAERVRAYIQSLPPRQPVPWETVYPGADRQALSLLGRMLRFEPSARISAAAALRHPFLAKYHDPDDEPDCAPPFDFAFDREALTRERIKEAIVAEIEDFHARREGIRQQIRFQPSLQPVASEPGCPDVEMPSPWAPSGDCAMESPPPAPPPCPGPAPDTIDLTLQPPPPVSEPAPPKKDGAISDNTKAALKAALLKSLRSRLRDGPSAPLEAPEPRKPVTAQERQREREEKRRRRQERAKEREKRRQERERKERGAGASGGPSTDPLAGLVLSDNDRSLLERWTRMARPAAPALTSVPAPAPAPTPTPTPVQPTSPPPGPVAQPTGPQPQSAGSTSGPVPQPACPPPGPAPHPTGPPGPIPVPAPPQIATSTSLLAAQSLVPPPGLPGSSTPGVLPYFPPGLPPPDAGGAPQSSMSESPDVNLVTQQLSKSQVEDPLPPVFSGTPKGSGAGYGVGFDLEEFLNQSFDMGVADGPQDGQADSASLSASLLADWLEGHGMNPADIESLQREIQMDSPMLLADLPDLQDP
# [20] = galactose survival enhancers in mitochondrial complex I cybrids – cell-based, galactose medium, ATP luminescence, primary screen (AID 1645843;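 active = z-score of at least 1.8 in each of two replicates, scored against plate mean and spread of sample wells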;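 note: positive z means more ATP and so rescue of galactose-driven cybrid death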); conditions: complex I mutant cybrid cells, 72 h, stronger effect = higher value
# [21] = measured here: epithelial PC-3E GFP cell survival
# [22] = measured here: mesenchymal TEM4-18 mCherry cell survival
# [23] = measured here: relative caspase fold change +Dox/-Dox
# [24] = measured here: total cells with miR-34 induction, stronger effect = lower value
# [25] = measured here: total cells without miR-34 induction
# [26] = MELAS cybrid survival, CellTiter-Glo 48 h, stronger effect = higher value
# [27] = Rieske KO mouse fibroblast survival, CellTiter-Glo 72 h
compound,measurement,setting,value
CC(C)(C)NCC(O)c1cc(Cl)c(N)c(Cl)c1 (stereo unspecified),score,[1],1.52
same,cytochrome c release ratio,[2],1.06
same,inhibition of aggregation,[3],29.4%
same,parasite load remaining,[4],72.5% (inactive) and 86% (inactive) and 37.5% (inactive)
same,viability,[4],109% and 74.6% and 102%
same,nuclear beta-catenin stimulation,[5]; at 10 µM,0% (inactive)
same,nuclear beta-catenin stimulation,"[5]; stimulation, at 2 µM",1.4%
same,insulin secretion stimulation,[6],3.8% (inactive)
same,viability decrease,[7],-1.4% (inactive)
same,tube area decrease,[8],13.7% (inactive)
same,GLP1 secretion stimulation,[9],0.6% (inactive)
same,inhibition of viability,[10],24.9% (inactive)
same,viability decrease (inhibition),[11],15.4% (inactive)
same,viability decrease (inhibition),[12],10.4% (inactive)
same,inhibition,[13],-5.11% (inactive)
same,red/green cell ratio (normalised),[14],1.04 (inactive)
same,normalised cell number,[14]; [21],1.05
same,normalised cell number,[14]; [22],1.09
same,activity remaining,[15],115% (inactive)
same,fold change,[16]; stronger effect = lower value,0.844 (inactive) and 0.889 (inactive)
same,fold change,[16]; [23],1.23 and 1.3
same,cell count,[16]; [24],8390 and 9780
same,cell count,[16]; [25],9940 and 11000
same,z-score,[17]; [26],0.503 (inactive) and 0.285 (inactive)
same,z-score,[17]; [27],0.0878 and 0.551
same,remaining NAD,[18],10 nM (inactive)
same,luciferase signal,[19],44 AU (inactive)
same,z-score,[20],0.41 (inactive)
c1ccc2c(c1)sc1ccccc12,score,[1],-0.17
same,cytochrome c release ratio,[2],0.98
same,inhibition of aggregation,[3],65.4%
same,parasite load remaining,[4],94.3% (inactive) and 69.4% (inactive)
same,viability,[4],70.5% and 91.8%
same,nuclear beta-catenin stimulation,[5]; at 10 µM,0.1% (inactive)
same,nuclear beta-catenin stimulation,"[5]; stimulation, at 2 µM",0.9%
same,insulin secretion stimulation,[6],-1.4% (inactive)
same,viability decrease,[7],-3.95% (inactive)
same,tube area decrease,[8],-9.2% (inactive)
same,GLP1 secretion stimulation,[9],-2.6% (inactive)
same,inhibition of viability,[10],-22.5% (inactive)
same,viability decrease (inhibition),[11],-1.8% (inactive)
same,viability decrease (inhibition),[12],3% (inactive)
same,inhibition,[13],9.3% (inactive)
same,red/green cell ratio (normalised),[14],1.2 (inactive)
same,normalised cell number,[14]; [21],1.12
same,normalised cell number,[14]; [22],1.35
same,activity remaining,[15],113% (inactive)
same,fold change,[16]; stronger effect = lower value,0.934 (inactive) and 0.791 (inactive)
same,fold change,[16]; [23],0.629 and 1.03
same,cell count,[16]; [24],8380 and 10000
same,cell count,[16]; [25],8970 and 12600
same,z-score,[17]; [26],-0.144 (inactive)
same,z-score,[17]; [27],-0.145
same,remaining NAD,[18],10 nM (inactive)
same,luciferase signal,[19],32 AU (inactive)
C[C@@H]1O[C@@H](O[C@H]2C[C@@H](O)[C@]3(CO)[C@H]4[C@H](O)C[C@]5(C)[C@@H](C6=CC(=O)OC6)CC[C@]5(O)[C@@H]4CC[C@]3(O)C2)[C@H](O)[C@H](O)[C@H]1O,parasite load remaining,[4],-1.77% (inactive) and 5.6% (inactive) and -0.23% (inactive)
same,viability,[4],38.8% and 25.7% and 34%
same,nuclear beta-catenin stimulation,[5]; at 10 µM,0% (inactive)
same,nuclear beta-catenin stimulation,"[5]; stimulation, at 2 µM",-1.2%
same,insulin secretion stimulation,[6],5.8% (inactive)
same,viability decrease,[7],84.8% (active)
same,tube area decrease,[8],112% (active)
same,GLP1 secretion stimulation,[9],9.2% (inactive)
same,inhibition of viability,[10],56.6% (active)
same,viability decrease (inhibition),[11],61% (active)
same,viability decrease (inhibition),[12],77.4% (active)
same,inhibition,[13],-10.9% (inactive)
same,fold change,[16]; stronger effect = lower value,0.999 (inactive) and 0.916 (inactive) and 0.73 (inactive)
same,fold change,[16]; [23],0.275 and 1.45 and 1.97
same,cell count,[16]; [24],345 and 529 and 320
same,cell count,[16]; [25],346 and 578 and 438
same,z-score,[17]; [26],2.21 (active)
same,z-score,[17]; [27],-0.329
same,remaining NAD,[18],10 nM (inactive)
same,luciferase signal,[19],16 AU (inactive)
same,z-score,[20],-1.23 (inactive) and -2.25 (inactive)
